SMILES strings stand for the structures. Among all 68,000 compounds or so, about 2,700 (4%) showed an effect of 50% or more. The sample holds strong results, similar compounds and a random draw of the others, so the mix is not that of the screen.

We go through 53 compounds from ChEMBL document CHEMBL4513216, “Probing the Open Global Health Chemical Diversity Library for Multistage-Active Starting Points for Next-Generation Antimalarials” (ACS Infect Dis, 2020).

The experiment concerns Plasmodium berghei. As to the kind of experiment: Screen against P. berghei liver stage (PbLuc), transformed with Luciferase, at 2uM. It counts as functional, HepG2. To be noted: tested at 2 uM.
Turning to `Cc1c(-c2nc(-c3cccc(CN4CCOCC4)c3)no2)cnn1C`, the INHIBITION was 35.56%.
The value for `Cn1cc(CN2CCC(c3ncc(Cl)cc3S(C)(=O)=O)CC2)cn1` was 22.95%; that for `CCc1nnc2n1CCN(Cc1cc(Cl)c3c(c1)OCCCO3)C2` was -3.57%.
Take `CN(C)C(=O)c1nc(CN2C(=O)OC[C@@H]2c2ccccc2)no1`: the INHIBITION is on record as 18.19%.
On to `CNC(=O)CN1CCOCC12CCN(Cc1ccncc1)CC2`, for which the INHIBITION is recorded as 34.47%.
As to `Cn1ccnc1CN1CCN(CC(O)c2ccc(F)c(F)c2)CC1` (stereo not drawn), the INHIBITION came to 56.67%.
The value for `CN1CCC(N(CCc2ccccc2)C(=O)c2ccc(C#N)nc2)CC1` was 31.12%.
Turning to `Cc1noc(C)c1CN(C)CC(c1cccs1)N1CCOCC1` (stereo not drawn), the INHIBITION came out at 43.7%.
On to `Oc1cc(-c2ccccn2)nc(C2CCN(Cc3ccncc3)CC2)n1`, for which the INHIBITION is listed as -1.49%.
Take `O=c1n(Cc2ncccn2)nc(C2CCNCC2)n1-c1ccccc1`: the INHIBITION was -0.59%.
For the compound `CCC(=O)N1CCCC1C(=O)N1CCC(Cc2ccc(F)cc2)CC1` (stereo not drawn), the INHIBITION is on record as 69.52%.
In the case of `Cc1cccc(C(=O)N2CCN(C)CC2)c1NC(=O)c1ccncc1` it was 29.22%; in that of `CCS(=O)(=O)N1Cc2[nH]nc(COCc3cccnc3)c2C1`, -2.81%; in that of `Cc1cccc(-c2ccc3nc(C4CCN(CC5CC5)CC4)nn3c2)c1`, -48.77%.
The value for `COCC(=O)N1CCN(C(=O)Cc2cccs2)[C@H]2CS(=O)(=O)C[C@H]21` was 54.47%; that for `CNC(=O)c1cccc(C2CNCCN2C(=O)c2ccn(C)n2)c1` (stereo not drawn) was 24.56%; that for `O=C(O)COCC(=O)NC1CC2(CCCCC2)Oc2ccccc21` (stereo not drawn) was 13.22%.
In the case of `Cc1n[nH]cc1CNCc1cccc(OCC(F)(F)F)c1` it was 36.91%.
For the compound `NC1CC(C(F)(F)F)=NC=C1c1ccccc1` (stereo not drawn), the INHIBITION is 25.93%.
Regarding `Cc1cnn(CC2CCCCN2C(=O)c2cccnc2N(C)C)c1` (stereo not drawn), the INHIBITION stood at 70.27%.
In the case of `Cn1cccc1C(=O)NC[C@H]1C[C@@H]2CN(C(=O)c3ccno3)C[C@H]2O1` it was 50.32%.
In the case of `CC(c1nc(C2CC2)no1)N1CCc2c(ncn2C2CC2)C1` (stereo not drawn), the INHIBITION is -40.15%.
Take `COc1ccc(C2CC(=O)Nc3c2nc2n3CCCC2)cc1O` (stereo not drawn): the INHIBITION was 24.29%.
Regarding `CC(C)c1ccc(-n2cc(O)c(C(=O)N3CCC(C(N)=O)CC3)n2)cc1`, the INHIBITION was -40.06%.
In the case of `CCCC(=O)N(Cc1ccncc1)C(C)CC` (stereo not drawn) it was 52.98%.
For `Cc1nnc(SCC(=O)c2cc3c(cc2Cl)NC(=O)C3)o1`, the INHIBITION was 54.73%.
The value for `CCOCC1CN(c2ccc(C)nn2)Cc2cnn(CC)c21` (stereo not drawn) was -3.65%.
The value for `O=C1C(NS(=O)(=O)c2cc(F)cc(F)c2)CCN1Cc1ccccc1` (stereo not drawn) was 23.92%; that for `Cn1cc(CN2CCCCC2c2ccc(-c3cccc(Cl)c3)nc2)cn1` (stereo not drawn) was 15.59%.
In the case of `c1cc(CN2CCC3(CC2)COC(COCC2CC2)C3)cs1` (stereo not drawn) it was -9.14%; in that of `COc1ccc(C)cc1CN1CCN(Cc2nccn2C)CC1`, 50.61%; in that of `COc1ccc(F)cc1C(=O)C1CCCN(Cc2cnc(C)s2)C1` (stereo not drawn), 72.49%.
For the compound `CC[C@@H]1N(Cc2ccc(OC)cc2)CCC[C@]12CCC(=O)N2CCOC`, the INHIBITION came to 25.75%.
Take `Cc1cnc(NCc2ccncc2)nc1-c1cnn(C)c1`: the INHIBITION is 72.34%.
`CCCN1CCC(c2nc3ccc(NCc4cccnc4)cn3n2)CC1`: the INHIBITION is recorded as 1.42%.
The value for `Cc1ncc(C(=O)N2CCCC(n3nc(C)nc3C)C2)c(C(C)C)n1` (stereo not drawn) was 24.02%; that for `COc1cc(C)c(NC(=O)NCCn2cccc2)cc1OC` was 74.18%; that for `COCCN1CCC(CNC(=O)C2(c3ccccc3)CCC2)C1` (stereo not drawn) was -1.02%.
As for `Cc1cccc(NC2CCN(C(=O)Nc3ccccn3)CC2)n1`, the INHIBITION is -7.13%.
The value for `CN(C)CC(=O)N1CCC2(CC1)CN(c1ncccn1)CCO2` was 25.4%.
The value for `Cc1nc(NC(=O)c2c(-n3cnnn3)sc3c2CCC3)sc1C` was 10.71%; that for `CCCn1ccnc1-c1nccn1CCC(N)=O` was 43.44%; that for `Cc1nc(CN2C[C@@H]3CCCO[C@@H]3[C@H](N(C)C(C)C)C2)cs1` was -20.01%.
Take `Cc1cnn(CCCNC(=O)NC(C)C(=O)Nc2ccccc2)c1` (stereo not drawn): the INHIBITION is given as -17.39%.
The value for `O=C(CC1=CSC2=NCCN12)N1CCCC(CCc2cccc(F)c2)C1` (stereo not drawn) was -33.45%.
With `O=C(c1ccc2cc[nH]c2c1)N1CCC(Nc2cccnn2)CC1`, the INHIBITION is reported as -16.42%.
The value for `CSCC(C)(O)CNS(=O)(=O)c1cccc(Cl)c1` (stereo not drawn) was 56.89%; that for `CC(=O)N1CCC(c2nc3ccc(-c4ccnn4C)cn3n2)CC1` was 25.31%; that for `CC(C)N(C)Cc1ncn2c1CN(C(=O)C1CCCO1)CCC2` (stereo not drawn) was 21.7%.
In the case of `CNC(=O)Cc1ccc(NC(=O)NCc2ncc(C)s2)cc1` it was 38.67%; in that of `NCCCNS(=O)(=O)Cc1ccc(Br)cc1`, 5.28%.
In the case of `CCCC(=O)N1CCC2(CC1)CC(NC(C)=O)c1ccccc1O2` (stereo not drawn) it was -25.44%; in that of `CN(Cc1noc(C2CC2)n1)C1CCN(Cc2nc(C3CC3)no2)C1` (stereo not drawn), 27.89%.
